Measured values from the GenesisPotency data set.
Out of some 290,000 compounds screened, about 3,000 (1%) were called active. Rule as the data show it: active = inhibition mostly above about 36% (no sharp cut-off); inactive = mostly below about 34%. Many of the other results were omitted from the sample, so actives are more common in it than they were.

Target: T1, Nucleotide-binding oligomerization domain-containing protein 1, Homo sapiens (UniProt Q9Y239)
T1 sequence (whole entry): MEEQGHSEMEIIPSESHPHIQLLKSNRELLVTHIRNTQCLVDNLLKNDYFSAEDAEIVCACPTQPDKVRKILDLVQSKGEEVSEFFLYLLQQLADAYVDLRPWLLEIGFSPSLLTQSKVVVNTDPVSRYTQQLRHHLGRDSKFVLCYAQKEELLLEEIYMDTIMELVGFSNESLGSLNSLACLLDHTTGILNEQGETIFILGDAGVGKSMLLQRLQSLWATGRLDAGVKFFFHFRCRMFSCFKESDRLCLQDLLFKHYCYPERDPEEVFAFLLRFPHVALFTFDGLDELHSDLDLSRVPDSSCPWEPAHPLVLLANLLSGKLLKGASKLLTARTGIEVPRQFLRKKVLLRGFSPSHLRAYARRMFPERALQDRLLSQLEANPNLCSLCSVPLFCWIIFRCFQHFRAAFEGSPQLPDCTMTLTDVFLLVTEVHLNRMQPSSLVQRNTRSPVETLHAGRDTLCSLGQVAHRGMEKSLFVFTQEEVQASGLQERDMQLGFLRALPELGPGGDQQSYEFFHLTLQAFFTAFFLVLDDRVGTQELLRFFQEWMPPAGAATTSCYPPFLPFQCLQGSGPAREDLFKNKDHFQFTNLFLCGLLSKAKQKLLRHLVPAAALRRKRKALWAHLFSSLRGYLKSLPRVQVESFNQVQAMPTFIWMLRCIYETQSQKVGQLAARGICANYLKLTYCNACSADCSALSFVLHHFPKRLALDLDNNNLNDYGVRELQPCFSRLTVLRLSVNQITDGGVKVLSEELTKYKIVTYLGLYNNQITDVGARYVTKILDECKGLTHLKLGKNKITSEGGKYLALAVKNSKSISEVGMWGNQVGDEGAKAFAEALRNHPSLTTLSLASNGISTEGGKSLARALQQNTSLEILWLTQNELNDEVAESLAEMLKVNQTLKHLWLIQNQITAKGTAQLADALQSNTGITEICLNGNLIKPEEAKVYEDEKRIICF
Assay: NOD1 signaling inhibitors, primary screen, cell-based, luminescence, uHTS (AID 1578)

outcome, active:
Cc1ccc(-n2[nH]c(C)c(/C=N/Nc3ccc([N+](=O)[O-])cc3[N+](=O)[O-])c2=O)cc1C
Cc1ccc(NC(=O)CSc2nn(-c3ccccc3)c(=S)s2)cc1S(=O)(=O)N(C)C
Cc1ccc(N(Cc2cc(=O)[nH]c3ccccc23)C(=O)CCl)c(C)c1
CC(Oc1ccc(Br)cc1)c1nc2c3ccccc3nc(=S)n2[nH]1 (stereo not drawn)
Cc1ccccc1-c1nc(CSc2nc3c(c(=O)[nH]2)CCC3)c(C)o1
O=C(CCl)N(Cc1ccccc1)c1ccccc1
O=C(/C=C/c1ccc2c(c1)OCO2)Nc1nc(-c2ccccc2)cs1
CCCCNC(=O)c1sc(=S)n2c1[nH]c(=O)c1ccccc12
Cc1[nH]n(-c2ccccc2)c(=O)c1/C=N/NC(=O)c1cccc([N+](=O)[O-])c1
Cc1cc(C)c(C(=O)/C=C/c2cccc3ccccc23)c(=O)[nH]1
CC(NC(=O)OCc1ccccc1)C(=O)Oc1cc2oc(=O)cc(-c3ccccc3)c2cc1Cl (stereo not drawn)
CCCC(Oc1ccc(Br)cc1)c1nc2c3cc(OC)c(OC)cc3nc(=S)n2[nH]1 (stereo not drawn)
COc1ccc2ncn(-c3ccccc3)c2c1
Cc1cc(C(=O)CN2C(=O)c3ccccc3S2(=O)=O)c(C)n1CC1CCCO1 (stereo not drawn)
Cc1ccc(C)c(NC(=O)c2ccccc2NS(=O)(=O)c2cc([N+](=O)[O-])ccc2C)c1
COc1nc(Nc2nc3ccccc3c(=O)[nH]2)nc2ccc(C)cc12
O=C(NC(NC(=S)Nc1ccc(Cl)cc1Cl)C(Cl)(Cl)Cl)c1cccc([N+](=O)[O-])c1 (stereo not drawn)
CCOC(=O)c1sc(NC(=O)c2cc(-c3ccccc3C)nc3ccccc23)c(C#N)c1C
COc1ccc(N(C(=O)CCl)C(C(=O)NCCc2ccccc2)c2cccs2)cc1 (stereo not drawn)
Cc1csc2ncnc(N3CCN(C(=S)Nc4ccc(C(F)(F)F)cc4)CC3)c12
CC(C)n1c(CN(C)Cc2ccccc2)nc2c1c(=O)n(C)c(=O)n2C
NC(=O)c1sc2nc3c(c(-c4cccs4)c2c1N)CCCCC3
O=C(Nc1ccc(S(=O)(=O)N2CCOCC2)cc1)c1ccc(CN2CCc3ccccc3C2)cc1
S=C(NNc1ccnc2cc(Cl)ccc12)Nc1ccccc1Cl
CCc1ccc(NC(=O)C2CCN(S(=O)(=O)c3ccc4c(c3)CC(C)N4C(C)=O)CC2)cc1 (stereo not drawn)
Cc1nc2sc(C(N)=O)c(N)c2c2c1CCCC2
COc1ccc(NC(=O)/C(Cl)=C(/Cl)S(=O)Cc2ccccc2)cn1 (stereo not drawn)
COc1cccc(C(=O)N/N=C(/c2ccccc2)c2ccccn2)c1
CC1=Nc2ccccc2/C1=C/c1sc(=N)n(-c2nccs2)c1O
CN(c1ccccc1)S(=O)(=O)c1ccc(C(=O)Nc2nnc(-c3ccc(F)cc3)o2)cc1
COc1ccc(OC)c(NC(=O)CSc2ncnc3c2cnn3-c2ccccc2Cl)c1
COc1ccccc1-c1nnc(Nc2nc3c(OC)cccc3s2)o1
COc1ccccc1-c1cc(C(F)(F)F)nc(S(=O)(=O)CCCC(=O)N2CCCCC2C)n1 (stereo not drawn)
Cn1c(=O)c2c(nc(NCc3ccco3)n2C/C=C/c2ccccc2)n(C)c1=O
C/C(=N\NC(=O)c1ccc(Cl)c(Cl)c1)c1ccccn1
COc1ccc(NS(=O)(=O)c2cccc(NC(=O)c3ccc(S(=O)(=O)N4CCCCCC4)cc3)c2)cc1
COc1ccc(-c2nn(-c3ccccc3)cc2/C=N/NC(=O)c2ccc(Br)o2)cc1
COc1ccc(Cn2c(O)c(C=Nc3ccccc3C(=O)O)c3ccccc3c2=O)cc1
Cc1ccc(-n2ncc3c2CCCC3NC(=O)c2ocnc2C)cc1C (stereo not drawn)
Cc1ccc(-c2c3c(nc4sc(C(N)=O)c(N)c24)CCC3)cc1
COc1cc(C)c(Br)cc1S(=O)(=O)NCc1ccncc1
COc1ccccc1N1CCN(c2nc(C)nc3c2oc2ccccc23)CC1.Cl
O=C(N/N=C(\c1ccccc1)c1cccnc1)c1cccc(F)c1
O=c1[nH]c(=O)n(Cc2ccco2)c2c1C(C(F)(F)F)(C(F)(F)F)N=C(c1ccc(F)cc1)N2
c1cc(-c2nnc3sc(C4CCCCC4)nn23)ccn1
CN(C)CC(CCC(CN(C)C)C(=O)c1ccccc1)C(=O)c1ccccc1.Cl (stereo not drawn)
O=C(CCl)N1N=C(c2ccco2)CC1c1ccco1 (stereo not drawn)
CCOC(=O)c1oc2ccc(S(=O)(=O)n3nc(-c4ccc(OC)cc4)cc3N)cc2c1C
CSc1nnc(NC(=O)c2nc(S(=O)(=O)Cc3ccc(C)cc3)ncc2Cl)s1
O=[N+]([O-])c1ccccc1S(=O)(=O)Nc1cccc2cccnc12
CN(Cc1ccccc1)C1=CC(=[N+]2CCCCC2)CC(C)(C)C1.[I-]
O=C1NC(=O)/C(=C\c2ccccc2Oc2ccc(F)c(F)c2)S1
N#C/C(=C(/O)COC(=O)COc1ccc(Cl)cc1)c1nc2ccccc2[nH]1
Cc1ccc(OCC(=O)c2cc(C)n(Cc3cccs3)c2C)c([N+](=O)[O-])n1
CCc1ccc(-c2nc(CSCC(=O)N3CCN(c4ccccn4)CC3)c(C)o2)cc1
CC(C)(C)OC(=O)NCCc1nnc(S(=O)(=O)Cc2ccc(Cl)cc2Cl)o1
O=C(Nc1ccccn1)C1CCN(c2ncnc3c2nc2n3CCCCC2)CC1
O=C(NCC1CCN(Cc2ccc(Cl)cc2)CC1)C1CCCN(c2ncnc3c2nc2n3CCCCC2)C1 (stereo not drawn)
Cc1nn(-c2ccccc2)c(Cl)c1CN(C(=O)CCl)c1ccc(Cl)cc1
COc1ccc(-c2cc(=O)oc3c(C)c(OC(=O)c4cccs4)ccc23)cc1
O=C(Nc1nnc(-c2cccs2)o1)c1cccc(Oc2ccccc2)c1
CNC(=O)c1nnsc1S(=O)(=O)c1ccc(Cl)cc1
CCCN(CCC)S(=O)(=O)c1ccc(C(=O)Nc2nnc(-c3cc(OC)cc(OC)c3)o2)cc1
CCn1c(=O)c2c(cnn2C)c2ccccc21
O=C(CCl)N1c2ccccc2OCC1c1ccccc1 (stereo not drawn)
CC1=C(CO)C(=O)OC([C@@H](C)C2CC[C@H]3C4C[C@H]5O[C@]56[C@@H](O)C=CC(=O)[C@]6(C)C4CC[C@]23C)C1 (stereo partly drawn)
O=C(CCl)N1N=C(c2cccs2)CC1c1ccco1 (stereo not drawn)
N#CC1=C(N)N2C(=C(C#N)C1c1cccc(Br)c1)Nc1ccccc12 (stereo not drawn)
COc1ccc(-c2cc3nc(C)n(N)c(=O)c3s2)cc1
Cc1c(CCC(=O)O)c(=O)oc2cc(OCc3ccccc3Br)ccc12
CCCCCCCCC[n+]1cccc2c3ccccc3ccc21.[Br-]
Cc1ccc(N(C(=O)CCl)C(C(=O)NC2CCCCC2)c2cccnc2)cc1C (stereo not drawn)
COc1ccccc1C(=O)Nc1nc(-c2ccc(S(=O)(=O)N3CCOCC3)cc2)cs1
O=C(Nc1ccccc1C(=O)Nc1nnc(C(F)(F)F)s1)c1ccccc1Cl
CC1CC(C)CN(C(=O)/C=C/c2ccc([N+](=O)[O-])s2)C1 (stereo not drawn)
O=c1cc(C(F)(F)F)[nH]c2ccc(OC(F)(F)F)cc12
O=C(Nc1ccccc1C(=O)O)c1cc(S(=O)(=O)N2CCCCC2)c(Cl)cc1Cl
N#C/C(=C(/O)Cc1cccc2ccccc12)c1nc2ccccc2s1
CC1(C)CC(N2CCN(C(c3ccccc3)c3ccccc3)CC2)=CC(=[N+]2CCCCC2)C1.[I-]
Cc1ccc(C(=O)NC(=C(Cl)Cl)S(=O)(=O)c2ccccc2)cc1
Cn1cc(C(=O)CCl)c2ccccc21
Cc1ccccc1Nc1nc(N)nc(CCl)n1
COc1ccccc1/C=C/C(=O)c1c2c(c(C)[nH]c1=O)CCCC2
CN(C)/C=C/c1c([N+](=O)[O-])c2ccc(O)cc2n1-c1ccccc1
Cc1ccc(-c2csc(NC3OC(=O)c4ccccc43)n2)cc1 (stereo not drawn)
Cc1cc(C)cc(OCC(=O)OC/C(O)=C(\C#N)c2nc3ccccc3[nH]2)c1
CCOc1ccc2nc(NC(=O)c3ccccn3)sc2c1
Cc1ccc(C)c(N2CCN(C(=O)CCCCCn3c(=S)[nH]c4ccc(N5CCOCC5)cc4c3=O)CC2)c1
CCC(C)N(CC(=O)Nc1cccc(C)c1C)C(=O)CCl (stereo not drawn)
CCCn1c(SCC(=O)Nc2nc3c(s2)CCCC3)nc2c1c(=O)n(C)c(=O)n2C
OCCCNc1nccc(-c2cc(Nc3cccc(Cl)c3)ncn2)n1
O=C(NCCCSc1ccccc1)c1cc(Br)ccc1O
Cc1ccc(S(=O)(=O)N2CCN(c3ncnc4sccc34)CC2)cc1
Cc1ccc(C(=O)OCn2ncc(Cl)c(Cl)c2=O)cc1
COc1cc(/C=C/c2ccc3cccc(O)c3n2)ccc1O
COc1ccc(OC)c(/C=C/c2ccc3cccc(O)c3n2)c1
COc1ccc(-c2c[n+]3c(n2-c2ccc(C)cc2)CCCCC3)cc1.[Br-]
Cc1c(C)c2ccc(OCC(=O)Nc3ccccn3)c(C)c2oc1=O
O=C(OCn1ncc(Cl)c(Cl)c1=O)c1cccc(C(F)(F)F)c1
N=C1S/C(=C\c2ccc(-c3cccc(Cl)c3)o2)C(=O)N1c1nccs1
COc1ccc(-c2cn[nH]c2-c2ccc(OC)cc2O)cc1
Cc1cc(Br)ccc1NC(=O)c1cnc(N2CCN(c3ccccn3)CC2)c2ccccc12
Cc1ccc(Cc2c(C)c(C#N)c3[nH]c4ccccc4n3c2=O)cc1
CC(C)NC(=O)c1sc(=S)n2c1[nH]c(=O)c1ccc(C(=O)NCCc3ccc(Cl)cc3)cc12
Cc1ccc2[nH]c3c(N4CCc5ccccc5C4)ncnc3c2c1
Cc1ccc(Cl)cc1N1CCN(C(=O)CSc2nnc3n2C(C)(C)Cc2ccccc2-3)CC1
CC(C)(C)c1ccc(C(=O)N2CCCCCC2=O)cc1
COc1cc(OC)cc(-c2nnc(NC(=O)c3ccc4c(c3)OCCO4)o2)c1
